Experimental data published in PubChem BioAssay (Tox21).
Inconclusive results are not listed. A number with no mark means an inactive call. The call rests on the fitted dose curve; in most records, active means well fitted cell-killing curve with a large enough effect in the repeat runs; inconclusive means weak or mixed curves, or effect the other way; inactive means no such curve, though single readings can be large or run the other way.

experiment: qHTS assay to identify small molecule agonists of the farnesoid-X-receptor (FXR) signaling pathway - cell viability counter screen (AID 743218); conditions: FXR-bla HEK293T viability, CellTiter-Glo luminescence, 16 h; series mostly up to 62.6 µM; viability change, negative = cytotoxic: at the top concentration; further: nearly all actives have a fitted effect of over 45% in size
Excerpt: U.S. Tox21 Program National Center for Advancing Translational Sciences [NCATS] NIH Chemical Genomics Center [NCGC] U.S. Environmental Protection Agency [EPA] National Institutes of Environmental Health Sciences [NIEHS] National Toxicology Program [NTP] U.S. Food and Drug Administration [FDA] Tox21 Assay Overview: The farnesoid-X-receptor (FXR), a nuclear hormone receptor, is highly expressed in liver, intestine, kidney and adrenal cortex. Natural ligands of FXR are the bile acids (Cholic acid, Chenodeoxy cholic acid etc). FXR is an important regulator of diverse metabolic pathways, including the bile acid homeostasis, lipid and glucose metabolisms. FXR regulates the expression of target genes by binding either as a monomer or as a heterodimer with the retinoid X receptor (RXR). Numerous studies have reported that FXR exerts protective function during cholestasis, diabetes, liver regeneration, and cancer. To identify compounds that activate FXR signaling, GeneBLAzer FXR-UAS-bla HEK 293T cell line (Invitrogen, Carlsbad, CA) containing a beta-lactamase reporter gene under the control of a UAS response element was used to screen the Tox21 10K compound library. The cytotoxicity of the Tox21 compound library against the FXR-bla cell line was tested in parallel by measuring the cell viability using CellTiter-Glo assay in the same wells.
Tox21 Assay Protocol Summary: FXR-bla cells were dispensed at 5000 cells/5uL/well in 1536-well black wall/clear bottom plates using a Multidrop Combi (Thermo Fisher Scientific, Waltham, MA) dispenser. After the assay plates were incubated at 37 C and 5% CO2 for 5 h, 23 nL of compounds dissolved in DMSO, positive controls or DMSO only was transferred to the assay plate by a Pintool station (Kalypsys, San Diego, CA). The assay plates were incubated at 37C for 16 h. After 1 uL of LiveBLAzerTM B/G FRET substrate was added using a Bioraptr Flying Reagent Dispenser (FRD) workstation (Beckman Coulter, Indianapolis, IN), the plates were incubated at room temperature for 2 h, and fluorescence intensity was measured by an Envision plate reader (PerkinElmer, Shelton, CT). For cell viability readout that measures cytotoxicity, 4uL/well of CellTiter-Glo reagent was added into the assay plates using a Bioraptr FRD. After 30 min incubation at room temperature, the luminescence intensity in the plates was measured using a ViewLux plate reader (PerkinElmer).
On the % scale 0 is the no-effect control and ±100 the full control effect.

SMILES | viability change, negative = cytotoxic
CCCc1ccccc1O | -4.37%
CCC(=O)c1cccc(Cl)c1 | 5.94% [at 81.1 µM]
CCCC(C)CO (stereo not given) | -0.128%
Nc1ccn(C2CO[C@H](CO)O2)c(=O)n1 (stereo not given in full) | -3.47%
CC(C)(C)C(=O)/C=C/c1ccc(Cl)cc1 | 8.95%
CC(=O)OC(C)(C)C | 2.37%
CC/C=C\CCCCO | 2.33%
NC(=S)Nc1cccc2ccccc12 | 18.3% [at 5.95 µM]
CO[Si](OC)(OC)OC | 6.86%
CC(C)(C)N(CCO)CCO | -8.43% [at 81.1 µM]
Cc1ccc(N)cc1[N+](=O)[O-] | -5.07% [at 81.1 µM]
CCN(CC)S(=O)(=O)c1ccc(C(=O)O)cc1 | 1.28%
CCCCCCCCCCCCI | 3.73% [at 81.1 µM]
Fc1ccccc1-c1ccccc1 | -0.0724% [at 81.1 µM]
CC(CCO)CCCC(C)(C)O (stereo not given) | -7.79%
COc1cccc(Br)c1 | -38.9%
COC(=O)CCCC(=O)O | 9.2%
COc1ccc2cc(C=O)ccc2c1 | 15.2%
CC(C)(C)CC(C)(C)N | 11.6%
CCCCCCOC(=O)c1ccccc1O | 1.42%

SMILES | viability change, negative = cytotoxic
C[C@H]1O[C@@H](n2cc(F)c(=O)[nH]c2=O)[C@H](O)[C@@H]1O | -19.2%
O=C(O)C1CCC1 | 2.23%
O=c1[nH]c(=O)n([C@H]2O[C@H](CO)[C@@H](O)[C@@H]2O)cc1/C=C\Br | 4.14%
CCCCCCC(=O)OCC | -10.4%
CCCCCN(CCCCC)C(=O)C(CCC(=O)O)NC(=O)c1ccc(Cl)c(Cl)c1 (stereo not given) | 2.42%
C=CC(=O)N1CCOCC1 | 29.1%
CC(C)CCCC(C)CCCC(C)CCCCC(C)CCCC(C)CCCC(C)C (stereo not given) | -0.268%
CCCc1ccc(N)cc1 | 12.5%
CC1(C)OC(=O)Nc2ccc(Br)cc21 | 0.556%
C=C(C)[C@@H]1CCC2=CC(=O)C[C@@H](C)[C@]2(C)C1 | -2.31%
CSc1ccc(C=O)cc1 | -10.4%
NC(=O)c1ncn([C@@H]2O[C@H](CO)[C@@H](O)[C@H]2O)c1N | 5.28%
CC(C)COC(=O)c1ccccc1O | 8.78%
O=C(O)/C=C/c1ccc(Cn2ccnc2)cc1 | -9.51%
CCn1cc(C(=O)O)c(=O)c2cc(F)c(N3CCN(C)CC3)cc21 | 0.103% [at 29.1 µM]
CCC(=O)Nc1cccc(N)c1 | 1.18%
c1ccc2cnncc2c1 | -10.2%
C=CCn1c(=O)n([C@@H]2O[C@H](CO)[C@@H](O)[C@H]2O)c2nc(N)[nH]c(=O)c21 | 9.69%
O=C(O)c1ccc[n+]([O-])c1 | -3.49%
CO[Si](CCCNCCC[Si](OC)(OC)OC)(OC)OC | -5.03%
